Assay results as given in PubChem BioAssay.
Unmarked numbers belong to inactive results. For some assays here: Entries with a potency or affinity are not part of this list. Activity calls are given as the source filed them. Unless noted, no rule for the calls is given here.

Columns and labels:
[1] = antimalarial activity against Dd2 strain (AID 2302;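 active = growth inhibition above 50% at the single 2 µM test dose, taken to imply half-maximal potency below 2 µM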;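 also: 0% = DMSO untreated growth and 100% = chloroquine plus artemisinin killed control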); conditions: P. falciparum Dd2 in RBCs, LDH growth readout, 72 h; at 2 µM; hits give high values
[2] = human hepatoma cell viability loss – ATP luminescence, cytotoxicity control for P. falciparum antimalarial project, primary screen (AID 2303;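 active = inhibition above 50%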;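 also: 0% = DMSO wells and 100% = digitonin-killed cells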); conditions: HepG2 viability, 24-48 h, at 10 µM, hits give high values
[3] = molecular target: L-lactate dehydrogenase (Plasmodium falciparum (isolate CDC / Honduras)) (UniProt Q27743); test: PfLDH activity inhibition – cell lysate, 3D7 strain, counter-screen for P. falciparum growth inhibition project (AID 2304);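 also: 0% = vehicle and 100% = reference inhibitor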; conditions: P. falciparum 3D7 crude extract, LDH APAD/NBT absorbance; at 2 µM; hits give high values
[4] = inhibition of 3D7 malaria parasite growth – strain 3D7 (AID 2306);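 also: 0% = DMSO wells and 100% = chloroquine plus artemisinin control wells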; conditions: P. falciparum 3D7 erythrocytic growth, LDH absorbance, 72 h; at 2 µM; hits give high values
[5] = molecular target: Calcium-dependent protein kinase 1 (Plasmodium falciparum (isolate 3D7)) (UniProt P62344); test: PfCDPK1 kinase inhibitors, biochemical, TCAMS library (AID 1159585; cut-off not given, nearly all actives have IC50 up to about 0.98 µM;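 also: inhibitors leave more ATP so luminescence rises with inhibition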); conditions: recombinant PfCDPK1, Kinase-Glo ATP depletion luminescence
[6] = molecular target: Plasmodium falciparum protein kinase 6 (PK6, PF3D7_1337100) (UniProt Q8IDW1); test: PfPK6 kinase inhibitors, biochemical, TCAMS library (AID 1159586); conditions: recombinant PfPK6, Kinase-Glo ATP depletion luminescence
[7] = molecular target: Protein kinase 7 (PK7), Plasmodium falciparum 3D7 (PF3D7_0213400) (UniProt Q7YTF7); test: inhibition of Plasmodium PK7 catalytic activity – biochemical, TCAMS antimalarial set, Kinase-Glo luminescence (AID 1159587); conditions: recombinant PfPK7, Kinase-Glo ATP depletion luminescence
[8] = molecular target: Calcium-dependent protein kinase 4 (Plasmodium falciparum (isolate 3D7)) (UniProt Q8IBS5); test: PfCDPK4 kinase inhibitors, biochemical, TCAMS library (AID 1159588; cut-off not given, nearly all actives have IC50 up to about 0.91 µM); conditions: recombinant PfCDPK4, Kinase-Glo ATP depletion luminescence
Calcium-dependent protein kinase 4 (Plasmodium falciparum (isolate 3D7)), sequence (Q8IBS5 whole entry, looked up): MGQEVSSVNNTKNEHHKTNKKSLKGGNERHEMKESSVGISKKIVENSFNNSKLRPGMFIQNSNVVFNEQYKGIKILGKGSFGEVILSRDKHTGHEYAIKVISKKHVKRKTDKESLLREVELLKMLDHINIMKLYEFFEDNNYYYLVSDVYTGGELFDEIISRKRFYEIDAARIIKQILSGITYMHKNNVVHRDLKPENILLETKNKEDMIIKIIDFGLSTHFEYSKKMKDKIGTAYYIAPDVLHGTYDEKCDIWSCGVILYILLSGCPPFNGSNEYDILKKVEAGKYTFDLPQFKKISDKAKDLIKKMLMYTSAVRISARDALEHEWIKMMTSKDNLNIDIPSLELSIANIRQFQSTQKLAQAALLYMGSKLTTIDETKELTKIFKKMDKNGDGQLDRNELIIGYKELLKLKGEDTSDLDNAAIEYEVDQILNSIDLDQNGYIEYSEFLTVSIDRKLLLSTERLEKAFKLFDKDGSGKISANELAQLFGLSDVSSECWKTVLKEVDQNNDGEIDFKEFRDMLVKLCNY

Calcium-dependent protein kinase 1 (Plasmodium falciparum (isolate 3D7)), sequence (P62344 whole entry, looked up): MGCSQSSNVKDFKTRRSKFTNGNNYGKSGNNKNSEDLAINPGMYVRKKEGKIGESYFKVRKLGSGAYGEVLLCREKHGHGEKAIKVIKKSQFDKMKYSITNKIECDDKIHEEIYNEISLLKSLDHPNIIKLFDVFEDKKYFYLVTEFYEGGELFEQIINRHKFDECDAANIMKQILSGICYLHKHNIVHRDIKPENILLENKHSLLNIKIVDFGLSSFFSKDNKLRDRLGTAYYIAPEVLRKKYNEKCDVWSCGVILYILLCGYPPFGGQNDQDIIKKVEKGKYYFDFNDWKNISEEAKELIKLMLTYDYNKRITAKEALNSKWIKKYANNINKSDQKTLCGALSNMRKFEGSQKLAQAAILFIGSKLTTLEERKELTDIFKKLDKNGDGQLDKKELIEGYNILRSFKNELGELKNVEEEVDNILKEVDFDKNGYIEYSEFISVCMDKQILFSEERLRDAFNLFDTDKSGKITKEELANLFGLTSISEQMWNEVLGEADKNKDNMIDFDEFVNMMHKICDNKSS
Protein kinase 7 (PK7), Plasmodium falciparum 3D7 (PF3D7_0213400), sequence (Q7YTF7 1-343): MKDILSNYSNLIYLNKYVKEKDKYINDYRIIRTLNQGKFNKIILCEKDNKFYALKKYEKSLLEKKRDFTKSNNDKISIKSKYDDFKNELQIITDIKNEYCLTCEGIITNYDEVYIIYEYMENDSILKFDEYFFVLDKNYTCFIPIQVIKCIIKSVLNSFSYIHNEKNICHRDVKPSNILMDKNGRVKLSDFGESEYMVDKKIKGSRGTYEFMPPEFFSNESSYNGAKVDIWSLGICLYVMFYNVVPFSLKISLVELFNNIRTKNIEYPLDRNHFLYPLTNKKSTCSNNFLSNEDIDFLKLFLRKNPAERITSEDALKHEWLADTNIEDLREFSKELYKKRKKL
L-lactate dehydrogenase (Plasmodium falciparum (isolate CDC / Honduras)), sequence (Q27743 whole entry, looked up): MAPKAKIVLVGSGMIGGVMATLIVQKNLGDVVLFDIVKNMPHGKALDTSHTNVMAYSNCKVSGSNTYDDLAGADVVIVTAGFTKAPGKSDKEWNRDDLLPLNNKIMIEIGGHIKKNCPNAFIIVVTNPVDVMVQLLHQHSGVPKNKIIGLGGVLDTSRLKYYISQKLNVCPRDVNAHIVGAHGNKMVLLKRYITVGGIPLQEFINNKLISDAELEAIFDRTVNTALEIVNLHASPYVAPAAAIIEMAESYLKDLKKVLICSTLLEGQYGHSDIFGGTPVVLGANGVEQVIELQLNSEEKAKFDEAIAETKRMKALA
Plasmodium falciparum protein kinase 6 (PK6, PF3D7_1337100), sequence (Q8IDW1 1-305): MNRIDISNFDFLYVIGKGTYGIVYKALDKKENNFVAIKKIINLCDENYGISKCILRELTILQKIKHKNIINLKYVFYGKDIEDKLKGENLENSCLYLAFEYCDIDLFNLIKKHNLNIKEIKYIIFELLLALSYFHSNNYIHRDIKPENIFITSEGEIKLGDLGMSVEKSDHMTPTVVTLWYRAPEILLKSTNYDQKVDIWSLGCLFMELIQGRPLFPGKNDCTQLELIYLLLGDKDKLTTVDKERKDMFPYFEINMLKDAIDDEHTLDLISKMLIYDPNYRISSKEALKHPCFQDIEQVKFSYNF

| SMILES | growth inhibition [1] | inhibition [2] | inhibition [3] [%] | growth inhibition [4] | outcome [5] | outcome [6] | outcome [7] | outcome [8] |
| --- | --- | --- | --- | --- | --- | --- | --- | --- |
| Cc1nnc(Sc2ncnc3scc(-c4ccc(F)cc4)c23)s1 | 50% (active) | 13% | 4 | 99% (active) | inactive | inactive | inactive | inactive |
| COCCNCc1ccc(-c2cccc(CNc3ccc(OC)cc3)c2)cc1 | 2% | 16% | -1 | 94% (active) | inactive | inactive | inactive | inactive |
| O=C(Nc1ccc(C(F)(F)F)cc1)c1ccc(NCCCN2CCCCCC2)c([N+](=O)[O-])c1 | 98% (active) | 42% | -5 | 102% (active) | inactive | inactive | inactive | inactive |
| CCCCn1c(Sc2ccc(C#N)c([N+](=O)[O-])c2)nnc1-c1cc(OC)cc(OC)c1 | 70% (active) | 7% | 2 | 94% (active) | inactive | inactive | inactive | inactive |
| COc1ccc2nccc(NN=Cc3ccc(Cl)cc3)c2c1 | 72% (active) | 9% | -1 | 101% (active) | inactive | inactive | inactive | inactive |
| Nc1nc(N)c2c(ccc3c2ccn3Cc2ccccc2)n1 | 94% (active) | 64% (active) | -8 | 96% (active) | inactive | inactive | inactive | inactive |
| CC1(C)C=C(c2ccncc2)c2cc(Cl)ccc2O1 | 22% | -4% | 1 | 97% (active) | inactive | inactive | inactive | inactive |
| CCN1CCC(N(Cc2ccc(-c3ccc(C(F)(F)F)cc3)o2)C(=O)Cn2c(CCc3cccc(F)c3F)nc(=O)c3ccccc32)CC1 | 88% (active) | 45% | -1 | 91% (active) | inactive | inactive | inactive | inactive |
| COc1ccc(Cn2c(=O)[nH]c3cc(C(=O)NC4CCN(Cc5ccccc5)CC4)ccc3c2=O)cc1 | 45% | 10% | -7 | 97% (active) | inactive | inactive | inactive | inactive |
| COc1ccc(-c2cccc(NC(=O)c3ccc(C#N)cc3)c2)cc1CN1CCCC1 | 15% | 30% | -5 | 98% (active) | inactive | inactive | inactive | inactive |
| CC(C)OC(=O)c1cccnc1SCC(=O)Nc1ccc(C(F)(F)F)cc1Cl | 88% (active) | 3% | -3 | 97% (active) | inactive | inactive | inactive | inactive |
| Cc1ccc(Cn2nc(Cl)c(N3CCCNCC3)cc2=O)cc1NC(=O)Nc1ccc(-c2ccccc2)cc1 | 55% (active) | 90% (active) | -1 | 101% (active) | inactive | inactive | inactive | inactive |
| Cc1c(-c2cccc(C(C)(C)NC3CCN(Cc4ccccc4)CC3)c2)cnc(N)c1C | 39% | 14% | -6 | 100% (active) | inactive | inactive | inactive | inactive |
| COc1ccc2cc(C=NNc3nc4ccccc4[nH]3)c(Cl)nc2c1 | 90% (active) | 2% | -2 | 100% (active) | inactive | inactive | inactive | inactive |
| CN(C)CCc1coc2ccc(C(=O)Nc3ccc(-c4ccc(O)cc4)cc3)cc12 | 40% | 28% | -3 | 101% (active) | inactive | inactive | inactive | inactive |
| CCNc1cc(C(=O)N[C@@H](Cc2ccccc2)[C@H](O)CNC(C)(C)CCCC(C)C)cc(N2CCCC2=O)c1 | 81% (active) | -12% | -1 | 100% (active) | inactive | inactive | inactive | inactive |
| N#Cc1ccc(/C=C/C(=O)NCCCCCN2CCN(C(=O)Nc3ccc(Cl)c(C(F)(F)F)c3)CC2)cc1 | -7% | 42% | -1 | 94% (active) | inactive | inactive | inactive | inactive |
| Cc1cc(N[C@@H](CC(C)C)C(=O)NCCc2ccccc2)nc(NCc2ccccc2C)n1 | 74% (active) | 17% | 0 | 93% (active) | inactive | inactive | inactive | inactive |
| COc1ccc(-c2ccc(NC(=O)c3cccc(Cl)c3)cc2)cc1CN1CCN(C)CC1 | 33% | 42% | -2 | 90% (active) | inactive | inactive | inactive | inactive |
| COc1cc2ccccc2cc1OCCCN1CCN(CC(c2ccc(F)cc2)N2CCN(C(C)C)CC2)CC1 (stereo not given) | 92% (active) | 72% (active) | -3 | 100% (active) | inactive | inactive | inactive | inactive |

| SMILES | growth inhibition [1] | inhibition [2] | inhibition [3] [%] | growth inhibition [4] | outcome [5] | outcome [6] | outcome [7] | outcome [8] |
| --- | --- | --- | --- | --- | --- | --- | --- | --- |
| CCC(C)Oc1ccc(CCCON2C(N)=NC(N)=NC2(C)C)cc1 (stereo not given) | 95% (active) | 65% (active) | -8 | 92% (active) | inactive | inactive | inactive | inactive |
| Nc1ccc(-c2cnc3[nH]cc(-c4ccc(C(=O)O)cc4)c3c2)cn1 | 99% (active) | 48% | 1 | 97% (active) | inactive | inactive | inactive | inactive |
| CN(C)c1ccc(-c2csc(C(=O)NCC3CCN(Cc4ccc(C(C)(C)C)cc4)C3)c2)cc1 (stereo not given) | 64% (active) | 29% | 0 | 97% (active) | inactive | inactive | inactive | inactive |
| O=c1cc(NC[C@H]2CCC[C@@H]2NCc2cc(Br)cc(Br)c2)[nH]c2ccccc12 | 45% | 21% | 2 | 101% (active) | inactive | inactive | inactive | inactive |
| Cc1cccc2[nH]c(-c3cccc(-c4cccc(NC(=O)CNc5ccc(C(N)=O)cc5)c4)c3)nc12 | 56% (active) | 15% | 6 | 100% (active) | inactive | inactive | inactive | inactive |
| CC(C)(CNCc1cccc(Oc2cccc(C(F)(F)F)c2)c1)c1nc(-c2ccc(Cl)c(O)c2)c(-c2ccnc(N)n2)[nH]1 | 98% (active) | 23% | 2 | 99% (active) | inactive | inactive | inactive | inactive |
| O=C(CSc1nccn1Cc1ccco1)Nc1cc(C(F)(F)F)ccc1Cl | 66% (active) | 9% | -4 | 91% (active) | inactive | inactive | inactive | inactive |
| O=C(/C=C/c1ccc(Cl)c(Cl)c1)NCCCCCN1CCC(C(=O)Nc2ccc3c(c2)OCO3)CC1 | -3% | 18% | 4 | 92% (active) | inactive | inactive | inactive | inactive |
| O=C(Nc1ccc(S(=O)(=O)N2CCOCC2)cc1)c1cc(-c2cc(Cl)ccc2O)n[nH]1 | 59% (active) | 40% | -3 | 96% (active) | inactive | inactive | inactive | inactive |
| c1cn(-c2ccc(CNc3nccc(Nc4ccc(OCCN5CCOCC5)cc4)n3)cc2)cn1 | 3% | 2% | -2 | 100% (active) | inactive | inactive | inactive | inactive |
| N#Cc1ccc(CNCCCCCCNCc2ccc(C#N)c3ccccc23)c2ccccc12 | 96% (active) | 51% (active) | -3 | 102% (active) | inactive | inactive | inactive | inactive |
| O=C(N[C@@H](Cc1ccccc1)C(=O)NC1CCCCC1)c1ccc(O)c(-c2ccc(Cl)c(Cl)c2)c1 | 99% (active) | -5% | 1 | 98% (active) | inactive | inactive | inactive | inactive |
| O=C(/C=C/c1ccc(Cl)c(Cl)c1)NCCCCCN1CCC(n2c(=O)[nH]c3ccccc32)CC1 | -1% | 38% | 2 | 97% (active) | inactive | inactive | inactive | inactive |
| N#Cc1ccc(N2CCN(Cc3ccc(-c4ccc(-c5nc6ccc(F)cc6[nH]5)s4)cc3)CC2)nc1 | 78% (active) | 12% | 3 | 100% (active) | inactive | inactive | inactive | inactive |
| O=S(=O)(Nc1ccc(CCN2CCC(N3CCCCC3)CC2)cc1)c1ccc2ccccc2c1 | 80% (active) | 44% | -2 | 101% (active) | inactive | inactive | inactive | inactive |
| CCCCCCN1CCC(NCc2cccc(C#N)c2)CC1 | 9% | 5% | -1 | 97% (active) | inactive | inactive | inactive | inactive |
| CN(C)Cc1ccc(-c2cccc(Nc3nccc(NCC(O)c4ccccc4)n3)c2)cc1 (stereo not given) | 100% (active) | 74% (active) | -1 | 102% (active) | inactive | inactive | inactive | inactive |
| Cn1cnc(CCNC(=O)c2ccc(-c3ccc(-c4nc5ccc(F)cc5[nH]4)cc3)cc2)c1 | 15% | 17% | 0 | 92% (active) | inactive | inactive | inactive | inactive |
| CN1CCC(NCc2ccc(-c3cnc(NCc4ccccc4)nc3)cc2)CC1 | 64% (active) | 23% | 4 | 91% (active) | inactive | inactive | inactive | inactive |
| NS(=O)(=O)c1cccc(-c2ccc3c(=O)[nH]cnc3c2)c1 | 100% (active) | 6% | 4 | 99% (active) | inactive | inactive | inactive | inactive |
